Measurements: PubChem BioAssay

target: Voltage-gated potassium channel subunit beta-2 (Rattus norvegicus) (UniProt P62483); assay: KvBeta positive modulators, primary screen, biochemical, NADPH fluorescence (AID 623); conditions: Recombinant KvBeta, NADPH fluorescence decrease slope, 10 min; at 10 µM; hits give low values;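 note: fluorescence intensity change per second fitted from 20 to 320 s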
Sequence (P62483 whole entry, looked up): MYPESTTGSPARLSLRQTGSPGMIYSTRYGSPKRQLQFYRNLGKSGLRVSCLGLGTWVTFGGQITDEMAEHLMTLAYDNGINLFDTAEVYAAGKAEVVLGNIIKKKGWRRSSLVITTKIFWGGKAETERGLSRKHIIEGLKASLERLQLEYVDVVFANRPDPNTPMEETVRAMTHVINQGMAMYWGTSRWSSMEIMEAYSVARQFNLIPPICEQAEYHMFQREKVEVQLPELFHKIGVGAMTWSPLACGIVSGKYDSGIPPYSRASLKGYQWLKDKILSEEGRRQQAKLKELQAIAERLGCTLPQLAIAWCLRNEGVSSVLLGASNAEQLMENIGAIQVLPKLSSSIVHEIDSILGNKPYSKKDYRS

NADPH fluorescence slope, inactive:
Cc1nnc(N2CCOCC2)c2ccccc12 -0.000134, CCOc1ccc2c(c1)n([O-])c1c([n+]2=O)CCCC1 -0.000101, C[N+]1(CCNC(=O)/C=N/O)CCCCC1 -2.5e-05, Cc1ccc(C(=O)NCCCNCCCNC(=O)c2ccc(C)nc2)cn1 -8.7e-05, CCCCCOc1ccccc1C(=O)NCCCC(=O)O -0.000126, CCN(CC)c1nc(C)c2c(c1C#N)CC(C)(C)OC2 -1.1e-05, Cn1ncc(N=Cc2ccccc2O)c1C(=O)N1CCOCC1 -9.6e-05, CN1CCN(c2c3c(c(C#N)c4nc5ccccc5n24)CCCC3)CC1 -3.3e-05, CC(C(=O)NC(=O)NCc1ccccc1)N1C(=O)c2ccccc2C1=O (stereo not given) -4.3e-05, COC(=O)c1cc(Br)c(=O)n(-c2cc(C)on2)c1 -1.4e-05, CCOC(=O)c1[nH]c2ccc(OC)cc2c1NC(=O)CCN1CCCC(C)C1 (stereo not given) -1.8e-05, COc1cccc(C(=O)c2sc(NC(C)C)nc2N)c1 -7.1e-05, CCOc1ccc(-c2nc(C#N)c(N3CCN(CC)CC3)o2)cc1 -0.00012, CCC(CC)n1[nH]c(=O)cc1N -9.4e-05, CC1(C)Cc2nc(NCCN3CCOCC3)c(C#N)cc2CO1 -8.5e-05, COc1ccc2nc(/N=C(\N)NC(=O)C(C)(C)C)nc(C)c2c1 -3e-05, CC(C)CNc1nc2c(c(=O)n(C)c(=O)n2C)n1Cc1cccc(Br)c1 -3.9e-05, COc1ccccc1C(=O)Nc1cc(Cl)ccc1O -0.000129, c1ccc(-n2ncc3c(N4CCCC4)ncnc32)cc1 -3.1e-05, NC(=O)C1CCN(CCC(=O)Nc2ccc(Br)cc2)CC1 -5.4e-05, CCCCC(=O)c1c(C)cc(C)[nH]c1=O -7.1e-05, C/C(NC(=O)c1cccs1)=C1\C(=O)C[C@@H]2[C@H]1C2(C)C -6e-05, CC1CCN(c2[nH]c(=S)c(C#N)c3c2CCCC3)CC1 -0.000131, CCC(=O)Nc1ccc(-c2nnc(SCC(=O)NCC3CCCO3)n2C)cc1 (stereo not given) -5.7e-05, Cc1nnc(N2CCCCC2)c2ccccc12 -9.4e-06, Cc1cccc(-n2ncc3c(NCCN4CCOCC4)ncnc32)c1 -2.6e-05, N#CCCN(C(=O)c1ccco1)c1ccccc1 -0.000111, N#Cc1c(N)nc(SCC(=O)NCc2ccc3c(c2)OCO3)c(C#N)c1-c1cccs1 -6.7e-05, CCC1CC2(C)NC(=O)c3c(sc4c3CC(C)(C)OC4)N2C1=O (stereo not given) 3.9e-06, C=CCN=C(C)C1=C(O)CCC1=O -6.8e-05, Cc1ccc(-n2ncc3c(NCc4cccnc4)ncnc32)c(C)c1 -4.3e-05, Clc1ccc(COc2ccccn2)c(Cl)c1 -4.6e-05, Cc1cc(=O)oc(C)c1C(=O)Nc1ccc2nsnc2c1 -2.8e-05, O=C(C1CCCCC1)N1CCCn2c1nc1ccccc12 -3.7e-05, CCc1nc(NCC2CCCO2)c(C#N)c2c1COC(C)(C)C2 (stereo not given) -4e-05, CCc1nc(N2CCOCC2)c(C#N)c2c1CCCC2 -6.5e-05, CCc1cc(=O)oc2cc(C)c(CN3CCCC(C)C3)c(O)c12 (stereo not given) -2.8e-05, C=CCN=C(NC#N)SCCc1ccccc1 -6.6e-05, CCN(CC)CCN1C(=O)c2ccccc2NC1c1cc(OC)c(OC)c(OC)c1 (stereo not given) -1.4e-05, COc1ccc(C2C(C#N)=C(N)Oc3cc(C)n(CCN4CCOCC4)c(=O)c32)cc1OC (stereo not given) -3.9e-05
